Screens: PubChem, National Center for Advancing Translational Sciences (NCATS)
A selection: hits, their analogues and other compounds. The true share with any hit is near 20%.
Pf growth 48h = inhibits P. falciparum growth in the first generation, 48 h | P. falciparum luciferase growth in erythrocytes, 48 h | Potency, µM (titrated, usually from 28.7 µM), for inactives: at the highest dose activity change, negative = inhibition, hits mostly inhibitors | 5.9% of 310,000 active; also: potency is read from the fitted curve at half-maximal effect; % is scaled to controls: 0 for no effect and ±100 for the full control effect
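Luciferase-expressing P. falciparum in infected erythrocytes (2% hematocrit, 0.1% parasitemia final) in RPMI 1640/0.5% Albumax were exposed to compound for 48 hours at 37 C, 5% CO2; growth read as luminescence.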
CHX counter = counter-screen hit for Shiga toxin inhibitors, cycloheximide | 12% of 300,000 active | max response, % | cell reporter, cycloheximide protein synthesis inhibition counterscreen | AID 2314; in the data active = max response mostly above about 13%, no sharp cut-off; inactive = mostly below about 14%; also: read at 38.3 µM for the half of the compounds with a filed dose; 0% is about no effect
Pf growth 96h = P. falciparum growth inhibition at 96 hours; 6.9% of 320,000 active; Potency, µM (top dose mostly 28.7 µM), without a hit: at the top dose activity change, negative = inhibition, actives largely listed as inhibitors; P. falciparum luciferase reporter growth, 96 h; AID 504834; also: potency is read from the fitted curve at half-maximal effect; % is scaled to controls: 0 for no effect and ±100 for the full control effect
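Two parasite generations (96 h, 37 C, 5% CO2) of compound exposure in infected erythrocytes (0.05% parasitemia, 2% hematocrit). Luciferase-reporter P. falciparum; decreased luminescence indicates inhibited growth, aimed at apicoplast-acting delayed death.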
Shiga toxin inh = blocks Shiga toxin action in Vero cells; Vero cells, Shiga toxin protein synthesis inhibition reporter; inhibition, % at 38.7 µM; 9.2% of 290,000 active; in the data active = inhibition mostly above about 28%, no sharp cut-off; inactive = mostly below about 43%; also: 0% is about no effect
HCMV antiviral = inhibitors of human cytomegalovirus; activity change, negative = inhibition, % at 57.5 µM; HFF cells, HCMV-luciferase reporter, 72 h; active compounds read low; 4.5% of 410,000 active; in the data active = activity change below about -60%; inconclusive = no clear call, values can overlap the other calls; inactive = above about -39%; also: % is scaled to controls: 0 for no effect and ±100 for the full control effect
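HFF cells seeded 16 h at 37C, treated with compounds, infected with luciferase-reporter HCMV at MOI 1 PFU/cell; luciferase read at 72 h post infection, normalized to buffer-only and Salinomycin controls.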
Numbers without * were called inactive; i = inactive; ? = inconclusive; nt = no result shown. Unless noted, calls follow the shape of the dose curve; as a rule, active = well fitted inhibition curve with a large enough effect; inconclusive = small, poorly fitted or top-dose-only effect, or another doubt; inactive = no such curve, though single readings can be large or run the other way.

SMILES	Pf growth 48h	CHX counter	Pf growth 96h	Shiga toxin inh	HCMV antiviral
O=C(CCSCc1cnn(-c2ccccc2)c1-n1cccc1)NCc1ccc(Cl)cc1	nt	nt	nt	nt	-18
CC(C)c1ccc(/C=N/NC(=O)c2cccc(S(=O)(=O)N3CCOCC3)c2)cc1	8%	-1	-14%	-7	-20
Brc1cccc(-c2nc3c4ccccc4ccn3c2CC2CCCCC2)c1	nt	nt	nt	nt	117
COc1ccc(-c2n[nH]c(=S)n2-c2ccc(Br)cc2)cc1OC	4%	1	6%	-9	65
c1coc(-c2ccnc(-c3ccncc3)n2)c1	-1%	11	13%	15	-32
Cc1nc(-c2ccccc2)sc1-c1ccc(SCC(=O)NCc2ccc(F)cc2)nn1	nt	nt	nt	nt	1
O=C(Nc1ccc(Cl)cc1)Nc1ccccc1C(=O)NCc1ccco1	nt	56*	nt	58*	-32
COc1ccccc1C(=O)NCCC(=O)Nc1cccc(C)n1	20%	22*	41%	13	-6
CCc1cccc(C)c1N=Cc1c(O)c2ccccc2oc1=O	13µM*	9	10%	nt	0
C/C(=N/NC(=O)c1ccco1)c1ccc(NC(=O)c2ccc(F)cc2)cc1	120%	90*	108%	58*	66
CC(c1nccs1)N(C)c1nc2nonc2nc1NC1CC1 (centres undefined)	8%	0	0%	-9	-22
O=C(CO/N=C/c1ccccc1)Nc1c(F)c(F)c(F)c(F)c1F	5%	3	13%	-9	?
COc1ccc(-c2cc(-c3ccccc3O)[nH]n2)cc1	59%	55*	224%	71*	76
CCCc1cnc2c(c1SCc1ccc(C(F)(F)F)cc1)c(=O)n(C)c(=O)n2C	nt	nt	nt	nt	2
CCOC(=O)c1oc2ccccc2c1NC(=O)c1ccc(Cl)s1	-11%	-4	2%	-8	-7
Cn1c(=O)c2c(nc(N3CCN(c4ccccc4)CC3)n2CCCc2ccccc2)n(C)c1=O	?	-2	-15%	-2	-10
Cc1ccccc1C1=NC(C(F)(F)F)(C(F)(F)F)c2c(n(C)c(=O)n(C)c2=O)N1	?	61*	?	109*	?
Cc1ccc(C)c(N2CCN(c3nccn4nc(-c5ccc(Br)cc5)cc34)CC2)c1	nt	nt	nt	nt	2
Cc1nnsc1SCCNC(=O)Nc1ccc(Cl)cc1	?	24*	?	82*	8
Cc1ccc(S(=O)(=O)N2CCC(=O)N(C(COCc3ccc(Cl)cc3)Cc3ccccc3)CC2)cc1 (centres undefined)	12µM*	0	10µM*	40	-33
C/C=C(\C)CN1CCC(n2nccc2NC(=O)c2ccc(OC)cc2)CC1	2%	4	?	-18	9
COc1cc(/C=N/Nc2cccc(C)c2)ccc1OC(=O)c1cccs1	-15%	18*	1%	33	-11
CN(C(=O)COc1cc(=O)n(C)c2ccccc12)c1ccc(Cl)cc1	nt	-6	?	-7	3
Oc1ccccc1-c1nc2cnccn2c1Nc1ccc2c(c1)OCCO2	?	30*	nt	51*	28
Cc1noc2ncnc(N3CCN(c4ccc(F)cc4)CC3)c12	29%	4	45%	-21	-68*
SMILES	Pf growth 48h	CHX counter	Pf growth 96h	Shiga toxin inh	HCMV antiviral
O=C(Cc1ccc([N+](=O)[O-])cc1)NCCc1c[nH]c2ccccc12	nt	nt	nt	nt	5
CSc1nc(-c2ccc(Cl)cc2)c(C#N)c(=O)n1C	?	1	?	52	-9
CCOCCCNC(=O)c1c[nH]c2c(CC)cccc2c1=O	-16%	0	?	11	101
O=C(O)CN1C(=O)C2C3CCC(C3)C2C1=O (centres undefined)	nt	nt	nt	nt	0
O=C(CSc1ncccn1)Nc1ccc2c(c1)OCO2	nt	nt	nt	nt	17
CCOC(=O)COn1c(=O)c(-c2ccc(Br)cc2)[n+]([O-])c2ccccc21	35%	-1	78%	-5	39
Cc1cccc(NC(=O)CSc2ccc(-c3cccnc3)nn2)c1	?	-1	12µM*	-13	?
CCOc1ccccc1NC(=O)c1cnc2n(c1=O)CCS2	7%	4	?	35	46
CC(C)Cc1cc(C(=O)Nc2cccnc2)no1	nt	35*	0%	111*	92
COc1ccccc1NC(=O)Nc1nc(CC(=O)N2CCN(c3ccc(F)cc3)CC2)cs1	9.3µM*	nt	?	nt	-23
CCc1nn2cc(C(=O)c3cc(C)ccc3O)cnc2c1-c1ccc(F)cc1	2.6µM*	-1	4%	-15	-18
COc1ccc(CNC(=O)c2ccc3c(c2)N(Cc2ccccc2F)C(=O)c2ccccc2S3(=O)=O)cc1	nt	nt	nt	nt	14
COc1ccc(C(=O)Nc2ccc3nc4c(c(Nc5ccc(OC)c(OC)c5)c3c2)CCCC4)c(OC)c1	nt	nt	nt	nt	-92*
S=C(NNC(=S)Nc1ccccc1)Nc1ccccc1	45%	42*	73%	56*	97
COC(=O)CSc1nc2nc(C)c(Br)cc2[nH]1	14%	1	nt	9	-35
COc1cc(CCC(=O)Nc2cnc3ccccc3c2)cc(OC)c1OC	?	5	-29%	-4	-15
COc1cccc(NC(=O)Cn2c(=O)n(C)c(=O)c3sc4c(c32)COC(C)(C)C4)c1	4.1µM*	8	2.6µM*	-3	-33
COc1ccc2cc(CO)n(C)c2c1	12µM*	nt	?	nt	-5
Cc1ccccc1NC(=S)NCCSc1ccc(Cl)cc1	-26%	7	51%	10	-64*
Cc1cc(C)cc(-n2c(C)cc(/C=N/NC(=O)CSc3ncccn3)c2C)c1	?	-2	-22%	34	-22
N#Cc1ccccc1OCCN1C(=O)c2ccccc2C1=O	43%	40*	-25%	86*	-8
O=C(NCC(c1cccs1)N1CCOCC1)c1ccccc1NS(=O)(=O)c1ccc(Cl)c([N+](=O)[O-])c1 (centres undefined)	?	1	8.3µM*	-4	-12
Cc1ccc(C2=NN(CCC(=O)NC3CCCC3)C(=O)CC2)cc1	2%	13	?	-2	-9
O=C(CCn1cnc2ccccc2c1=O)Nc1ccc2c(c1)OCCO2	40%	14*	10%	73*	51
O=C(CCCN1C(=O)/C(=C/c2cccc(Br)c2)SC1=S)NCCCN1CCOCC1	?	10	3.3µM*	-13	-90*
Cc1ccc(NC(=O)Cn2c(=O)n(CC(=O)NCCc3ccccc3)c(=O)c3ccccc32)cc1	nt	nt	nt	nt	9
COc1cc(OC)c(N(C)C(=O)CSc2c3c(nc4ccc(Cl)cc24)CCCC3)cc1Cl	nt	nt	nt	nt	-32
